Many of the other results were omitted from the sample, so hits are more common in it than they were.
FBPA Giardia inh: Giardia lamblia aldolase inhibition. A8B2U2. purified Giardia FBPA. Potency, µM (top dose mostly 59.6 µM), for inactives: top-dose activity, negative = inhibition, actives largely listed as inhibitors. actives 0.71% (n = 290,000). AID 2451; note: potency is the fitted concentration of half-maximal effect; % is set by controls: 0 for no effect and ±100 for the full control effect; nearly all actives have a fitted effect of over 55% in size
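40 nM FBPA preincubated 10 min at RT with compound (up to 57.5 uM final), then substrate plus GAPDH/TPI/NAD/arsenate coupling and diaphorase/resazurin added. Fluorescence read after 20 min at RT, 525/598 nm.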
RE007 growth inh: less growth of the S. pombe RE007 Vpr strain; actives 0.21% (n = 360,000); AID 651644; S. pombe RE007 Vpr strain, BacTiter-Glo ATP luminescence, 24 h; Potency, µM (titrated, usually from 92.2 µM), for inactives: top-dose activity change, negative = less growth, hits mostly inhibitors; active = well fitted falling curve with a large enough effect; inconclusive = small, poorly fitted or top-dose-only effect; inactive = no such curve, though single readings can be large or run the other way; note: potency is the fitted concentration of half-maximal effect; % is set by controls: 0 for no effect and ±100 for the full control effect; nearly all actives have a fitted effect of over 50% in size
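Fission yeast strain RE007, carrying one chromosomally integrated HIV-1 vpr copy, was seeded at OD 0.01 in PMG+AL medium with 23 nL pinned compound. After 24 h at 30 °C and 99% humidity, viability was read by BacTiter-Glo luminescence.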
Tb PYK inh: T. brucei pyruvate kinase inhibition | actives 0.12% (n = 410,000) | Potency, µM (highest dose often 76.8 µM), without a hit: at the top dose activity, negative = inhibition, actives largely listed as inhibitors | Q57TT1 | TbPYK enzyme, Kinase-Glo Plus ATP luminescence, 45 min; note: potency is the fitted concentration of half-maximal effect; % is set by controls: 0 for no effect and ±100 for the full control effect; nearly all actives have a fitted effect of over 50% in size
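Readout: single end-point luminescence (Kinase-Glo Plus, 10 min). Reaction conditions were TbPYK/substrate plus 130 uM ADP, 45 min at RT, pH 7.2 TEA buffer. No-enzyme wells served as controls, and data were normalized before concentration-response fitting.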
LmPK inh: blocks Leishmania mexicana pyruvate kinase activity; Q27686; purified LmPK, Kinase-Glo ATP luminescence, 1 h; Potency, µM (highest dose often 57.5 µM), for inactives: at the top dose activity change, negative = inhibition, actives largely listed as inhibitors; actives 0.37% (n = 290,000); AID 1721; note: potency is the fitted concentration of half-maximal effect; % is set by controls: 0 for no effect and ±100 for the full control effect
Target sequence (Q27686 whole entry, looked up): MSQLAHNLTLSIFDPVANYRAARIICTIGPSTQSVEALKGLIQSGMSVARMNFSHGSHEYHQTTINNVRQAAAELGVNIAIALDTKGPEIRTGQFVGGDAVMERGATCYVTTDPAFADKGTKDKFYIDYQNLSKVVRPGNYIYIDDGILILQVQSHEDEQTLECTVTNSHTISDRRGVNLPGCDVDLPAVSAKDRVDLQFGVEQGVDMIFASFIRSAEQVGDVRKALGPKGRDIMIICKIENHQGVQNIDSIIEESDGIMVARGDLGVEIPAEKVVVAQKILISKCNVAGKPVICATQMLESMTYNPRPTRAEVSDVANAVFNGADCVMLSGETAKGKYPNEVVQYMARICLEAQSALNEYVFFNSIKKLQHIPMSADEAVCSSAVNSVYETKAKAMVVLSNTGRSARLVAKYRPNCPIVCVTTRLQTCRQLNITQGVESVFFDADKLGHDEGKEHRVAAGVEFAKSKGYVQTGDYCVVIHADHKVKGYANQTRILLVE
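Purified LmPK (0.1 nM) with 0.5 mM PEP and 0.1 mM ADP in imidazole buffer pH 7.2 with MgCl2/KCl, 1 h at room temperature. ATP formed was read by luciferase luminescence and normalized to no-enzyme and uninhibited controls.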
CHX counter: counter-screen hit for Shiga toxin inhibitors, cycloheximide; cell reporter, cycloheximide protein synthesis inhibition counterscreen; max response, %; actives 12% (n = 300,000); in the data active = max response mostly above about 13%, no sharp cut-off; inactive = mostly below about 14%; note: read at 38.3 µM for the half of the compounds with a filed dose; 0% is about no effect
Shiga inhibitor: inhibitors of Shiga toxin in Vero cells; Vero cells, Shiga toxin protein synthesis inhibition reporter; inhibition, % at 38.7 µM; actives 9.2% (n = 290,000); AID 2315; in the data active = inhibition mostly above about 28%, no sharp cut-off; inactive = mostly below about 43%; note: 0% is about no effect
Active calls of the source: *; [ ] = dose if it differs, or a comment. Unless noted, calls come from the whole dose curve; as a rule, active = well fitted curve in the direction sought with a large enough effect; inconclusive = small, poorly fitted or top-dose-only effect, or another doubt; inactive = no such curve, though single readings can be large; an effect the other way counts as inactive or inconclusive.

How did O=C(Nc1ccc2c(c1)CCC2)c1cnccn1 do in these assays?
FBPA Giardia inh: -1%; RE007 growth inh: -9%; Tb PYK inh: 0%; LmPK inh: inconclusive; CHX counter: 46*; Shiga inhibitor: 109*

How did O=C(NNC(=O)c1ccccc1[N+](=O)[O-])c1cccs1 do in these assays?
FBPA Giardia inh: 2%; RE007 growth inh: 8%; Tb PYK inh: -1%; LmPK inh: 5%; CHX counter: 14; Shiga inhibitor: 13

Results for CNC(=S)SCCOc1ccccc1 ?
FBPA Giardia inh: 7%; RE007 growth inh: -25%; Tb PYK inh: -2%; LmPK inh: -4%; CHX counter: 21*; Shiga inhibitor: 101*

How did O=C(NNC(=O)C1C2CCC(C2)C1C(=O)O)c1ccc(Br)o1 (configuration not stated) do in these assays?
FBPA Giardia inh: 4%; LmPK inh: 2%; CHX counter: 42*; Shiga inhibitor: 76*

What do the screens show for `Cc1cc(C)nc(NC(=O)c2ccc3c(c2)OCO3)c1`?
FBPA Giardia inh: -10%; LmPK inh: -18%; CHX counter: 46*; Shiga inhibitor: 85*

How did S=C(NCc1ccco1)Nc1ccc(Cl)cc1 do in these assays?
FBPA Giardia inh: 2%; RE007 growth inh: 6%; Tb PYK inh: 2%; LmPK inh: -4%; CHX counter: 15*; Shiga inhibitor: 16

How did CC1CCc2sc(C(=O)NC3CCCCC3)cc2C1 (configuration not stated) do in these assays?
RE007 growth inh: 10%; Tb PYK inh: 2%

Results for Cc1nn(CC(=O)Nc2ccc(N3CCOCC3)cc2)c(C)c1Br ?
FBPA Giardia inh: 8%; RE007 growth inh: 6%; Tb PYK inh: 0%; LmPK inh: 6%; CHX counter: 1; Shiga inhibitor: -4

How did C[C@]12c3[nH]c4ccccc4c3CCN1C(=O)C(CC(=O)NCCCn1ccnc1)C[C@@H]2C(=O)N1CCOCC1 (some centres not stated) do in these assays?
RE007 growth inh: -14%; Tb PYK inh: 5%

Results for COc1ccc(/C=N/Nc2cc(C)nc(N)n2)cc1 ?
FBPA Giardia inh: -14%; RE007 growth inh: 5%; Tb PYK inh: 0%; LmPK inh: 4%; CHX counter: 32*; Shiga inhibitor: 67*

How did Cc1ccc(OCC(=O)N(Cc2ccc(N(C)C)cc2)CC2CCCO2)cc1C (configuration not stated) do in these assays?
Tb PYK inh: -20%

What do the screens show for `CCOc1ccc(C(=O)Nc2ccc(N3CCCC3)cc2)cc1`?
FBPA Giardia inh: -12%; RE007 growth inh: -13%; Tb PYK inh: -21%; LmPK inh: -3%; CHX counter: 19*; Shiga inhibitor: 33

Results for O=C(COc1ccccc1)Nc1ccc(-c2ccc(N3CCOCC3)nn2)cc1 ?
RE007 growth inh: inconclusive; Tb PYK inh: 0%

Results for COc1cc(OC)c(-c2nc3ccccc3s2)cc1OC ?
FBPA Giardia inh: -10%; RE007 growth inh: -15%; Tb PYK inh: -1%; LmPK inh: 12%; CHX counter: 24*; Shiga inhibitor: 33*

What do the screens show for `O=C(CSc1ccc(Cl)cc1)N1CCN(c2c(Cl)cccc2[N+](=O)[O-])CC1`?
FBPA Giardia inh: -1%; RE007 growth inh: 8%; Tb PYK inh: 2%; LmPK inh: 8%; CHX counter: 56*; Shiga inhibitor: 46

What do the screens show for `O=C(N/N=C/c1ccc(OCc2ccccc2)cc1)c1cccs1`?
FBPA Giardia inh: 6%; RE007 growth inh: -8%; Tb PYK inh: 6%; LmPK inh: -2%; CHX counter: 43*; Shiga inhibitor: 66*

How did CCc1ccc(CNC(=O)CCSCc2ccccc2F)cc1 do in these assays?
Tb PYK inh: -2%

Results for COC(=O)c1cccc(N2CCCC2=O)c1 ?
FBPA Giardia inh: 5%; RE007 growth inh: 0%; Tb PYK inh: -1%; LmPK inh: 0%; CHX counter: 5; Shiga inhibitor: 18

Results for Nc1nc(N)nc(-c2cccc([N+](=O)[O-])c2)n1 ?
RE007 growth inh: 12%[18.4 µM]; Tb PYK inh: 1%

What do the screens show for `CC(NC(=O)c1ccco1)c1nc(-c2ccc(C(C)(C)C)cc2)no1` (configuration not stated)?
FBPA Giardia inh: -10%; RE007 growth inh: -8%; Tb PYK inh: -1%; LmPK inh: -1%; CHX counter: 15; Shiga inhibitor: 49*

Results for O=C(Nc1ccc2oc(-c3ccccc3)nc2c1)c1ccco1 ?
FBPA Giardia inh: 1%; RE007 growth inh: -10%; Tb PYK inh: -10%; LmPK inh: 1%; CHX counter: 94*; Shiga inhibitor: 78*

Results for Nc1ccc2nc(C3CCCCC3)[nH]c2c1 ?
FBPA Giardia inh: inconclusive; RE007 growth inh: 2%; Tb PYK inh: -4%; LmPK inh: -1%; CHX counter: 13*; Shiga inhibitor: 95

Results for CC1(c2ccc3ccccc3c2)CCC(=O)O1 (configuration not stated) ?
RE007 growth inh: 9%; Tb PYK inh: 3%

Results for COc1ccc(/C=C2\CCc3ccccc3C2=O)cc1OC ?
FBPA Giardia inh: -2%; RE007 growth inh: -21%; Tb PYK inh: 1%; LmPK inh: -10%; CHX counter: 52*; Shiga inhibitor: 139*

How did O=C(NC1CCCC1)c1cc(-c2cccc(Cl)c2)on1 do in these assays?
FBPA Giardia inh: 6%; RE007 growth inh: 6%; Tb PYK inh: -3%; LmPK inh: -6%; CHX counter: 37*; Shiga inhibitor: 131*

Results for Brc1ccc(OCCOCCOc2cccc3cccnc23)cc1 ?
RE007 growth inh: 6%; Tb PYK inh: 9%

Results for O=C(N/N=C/c1ccc(O)cc1)c1cncc(Br)c1 ?
FBPA Giardia inh: -4%; RE007 growth inh: -11%; Tb PYK inh: 8%; LmPK inh: -9%; CHX counter: 11; Shiga inhibitor: 21

How did COc1ccc(CCC(=O)N/N=C/c2ccc3c(c2)OCO3)cc1 do in these assays?
RE007 growth inh: 2%; Tb PYK inh: -2%

What do the screens show for `c1ccc2c(CCNc3ncnc4nc[nH]c34)cccc2c1`?
FBPA Giardia inh: -4%; RE007 growth inh: 7%; Tb PYK inh: 4%; LmPK inh: -3%; CHX counter: 31*; Shiga inhibitor: active
